Bioassay records from PubChem BioAssay.
C8 TRAIL sens = sensitizes caspase-8 expressing cells to TRAIL; inhibition (viability loss, TRAIL sensitization), % at 10 µM; hit rate 1% among 360,000; NB7+C8 cells + TRAIL, ATPlite viability luminescence;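 active = compounds causing at least 50% loss of cell viability in the single-dose screen, relative to plate controls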
SENP8 block-1 = blocks the human protease SENP8; purified SENP8, Z-RLRGG-aminoluciferin cleavage, luminescence; inhibition, % at 10 µM; hit rate 1.2% among 330,000; AID 2540; in the data active = inhibition above about 50%
Target sequence (Q96LD8 whole entry, looked up): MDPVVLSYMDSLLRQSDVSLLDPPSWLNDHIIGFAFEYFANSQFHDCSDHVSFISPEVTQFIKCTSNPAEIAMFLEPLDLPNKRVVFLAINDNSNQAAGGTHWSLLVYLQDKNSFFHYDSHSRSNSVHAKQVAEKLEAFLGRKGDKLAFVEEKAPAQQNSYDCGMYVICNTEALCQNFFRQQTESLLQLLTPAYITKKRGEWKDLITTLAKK
SENP8 block-2 = blocks human SENP8 cleavage of Nedd8 substrate; recombinant SENP8, Nedd8 substrate fluorescence; hit rate 0.64% among 360,000; inhibition, % at 20 µM; in the data active = inhibition mostly above about 40%, no sharp cut-off; inactive = mostly below about 27%
SENP6 block = blocks the human protease SENP6. Q9GZR1. Recombinant SENP6 catalytic domain, aminoluciferin luminescence. hit rate 1.8% among 330,000. inhibition, % at 10 µM;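 active = inhibition above about 50% at the single tested dose, limit read from the data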;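 note: plate controls were DMSO wells with enzyme for no effect and DMSO wells lacking enzyme for full effect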
SENP7 block = blocks the human protease SENP7 | Q9BQF6 | recombinant SENP7, Z-RLRGG-aminoluciferin luminescence, 40 min | inhibition, % at 5 µM | hit rate 1.5% among 330,000;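 active = inhibition above about 50% at the single test dose, limit read from the data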;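 note: plate controls were DMSO with enzyme for no effect and no enzyme buffer wells for full effect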
PPC-1+TRAIL kill = kills PPC-1 cancer cells in the presence of TRAIL | cell killing (% activity), % at 4 µM or 5 µM | PPC-1 cells + TRAIL, ATPLite viability luminescence | AID 1443 | hit rate 0.41% among 220,000;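 active = cell killing above 50% in the first pass at 4 µM, then a duplicate retest at 5 µM averaging 50% or more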;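 note: plate controls were cells with TRAIL plus DMSO for no effect and medium-only wells lacking cells for full effect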
SENP8 conf = human SENP8 inhibition, confirmed; shares compounds with SENP7 block; Recombinant SENP8, Z-RLRGG-aminoluciferin luminescence, 60 min; inhibition, % at 12.5 µM; hit rate 40% among 6,200;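 active = mean inhibition across replicates above about 50%, limit read from the data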
SENP6 conf = confirmation of human SENP6 protease inhibitors; shares compounds with SENP7 block; recombinant SENP6, Z-RLRGG-aminoluciferin luminescence; inhibition, % at 12.5 µM; hit rate 58% among 6,200; AID 488915
SENP7 confirm = confirmation of human SENP7 protease inhibitors; recombinant SENP7, Z-RLRGG-aminoluciferin luminescence, 40 min; hit rate 69% among 6,200; shares compounds with SENP7 block; inhibition, % at 12.5 µM; AID 488917
Casp3 SENP sel = inhibits human caspase-3 in SENP selectivity test; hit rate 60% among 6,200; shares compounds with SENP7 block; AID 488918; inhibition, % at 12.5 µM; purified caspase-3, Z-DEVD-aminoluciferin luminescence, 60 min;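 active = mean inhibition above about 50%, limit read from the data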;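 note: plate controls were enzyme with DMSO for no effect and wells without caspase-3 for full effect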
Target sequence (P42574 28-227 limits assumed): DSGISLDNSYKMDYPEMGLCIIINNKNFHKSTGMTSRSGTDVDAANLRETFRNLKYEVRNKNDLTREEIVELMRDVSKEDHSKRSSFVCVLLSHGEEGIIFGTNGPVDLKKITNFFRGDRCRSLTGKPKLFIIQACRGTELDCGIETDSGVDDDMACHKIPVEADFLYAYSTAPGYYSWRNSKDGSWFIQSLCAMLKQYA
SENP luc ctr = luminescence interference (SENP counter-screen); AID 488919; shares compounds with SENP7 block; hit rate 39% among 6,200; Pre-incubated SENP8/Z-RLRGG-aminoluciferin, luciferase luminescence interference; inhibition, % at 12.5 µM;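 active = mean inhibition above about 50% when retested at one dose, limit read from the data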;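 note: plate controls were DMSO wells with completed reaction for no effect and substrate without enzyme for full effect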
* = called active by the depositor; i = inactive; . = not tested or not shown. Shown are actives, neighbours in structure and some others; about 3% of the full set was active somewhere.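 Rule for the calls, unless noted: active = mean inhibition above about 50% in the one-dose retest (limit read from the data); inactive = the rest.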

SMILES | C8 TRAIL sens | SENP8 block-1 | SENP8 block-2 | SENP6 block | SENP7 block | PPC-1+TRAIL kill | SENP8 conf | SENP6 conf | SENP7 confirm | Casp3 SENP sel | SENP luc ctr
Cc1cc(C)n(-c2ccc(Cl)c(C(=O)Nc3cc(C(F)(F)F)ccc3Cl)n2)n1 | 20 | 0 | 1 | 6 | -3 | -1 | . | . | . | . | .
O=C(NC(=S)Nc1cc([N+](=O)[O-])ccc1O)c1ccc2c(c1)OCO2 | 39 | 89* | 21 | 90* | 81* | . | 93* | 94* | 97* | 87* | 77*
CC(=O)N1C(C(=O)O)Cc2c([nH]c3ccccc23)C1(C)C (stereo not drawn) | -15 | 5 | 9 | -10 | -2 | . | . | . | . | . | .
CC(O)(c1cccc(F)c1)c1nc(-c2cc(F)cc(F)c2)cs1 (stereo not drawn) | -4 | . | 12 | . | . | . | . | . | . | . | .
O=C(N/N=C/c1sc2ccccc2c1O)c1cccc2ccccc12 | 48 | . | -68 | . | . | -4 | . | . | . | . | .
O=C(N/N=C/c1ccc(N2CCOCC2)cc1)c1cccs1 | 34 | 63* | -376 | 74* | 76* | 18 | 67* | 69* | 92* | 90* | 70*
COc1ccc(-c2cn(Cc3ccc(C(N)=O)cc3)c(-c3ccncc3)n2)cc1 | 39 | 61* | -494 | 72* | 68* | . | 71* | 69* | 91* | 76* | 54*
CC(C)N(C(=O)Nc1ccc2nsnc2c1)C(C)C | . | 97* | . | 98* | 95* | 7 | 83* | 89* | 75* | 12 | 9
Cc1ccc(Nc2nnc(SCC(=O)Nc3cccc(S(=O)(=O)NC4=NCCCCC4)c3)s2)cc1 | 37 | -6 | 1 | 1 | 7 | 16 | . | . | . | . | .
CC1(C(=O)NS(=O)(=O)Cc2cccc(Cl)c2)CCN1C(=O)C/C=C/c1ccccc1 (stereo not drawn) | 4 | . | 3 | . | . | . | . | . | . | . | .
Cc1nc(NC(=O)c2cc3ccccc3o2)sc1C | 54* | 89* | -27 | 89* | 90* | . | 71* | 91* | 100* | 93* | 33
CCOc1ccc(NC(=O)c2ccccn2)cc1 | 91* | 81* | 6 | 91* | 92* | 87* | 92* | 92* | 100* | 96* | 89*
Cc1ccc(/C=N/Nc2cccc3cccnc23)c(O)c1 | 38 | 70* | -54 | 78* | 92* | -20 | 86* | 93* | 78* | 77* | 58*
Cc1nnc(-c2ccccc2)o1 | -7 | 9 | 4 | -10 | -7 | 19 | . | . | . | . | .
CCCCNc1c(-c2ccc(SC(C)CC)cc2)nc2ccccn12 (stereo not drawn) | 69* | 74* | -451 | 97* | 83* | . | 73* | 64* | 94* | 82* | 83*
Nc1cc(Cl)nc(N/N=C/c2ccc([N+](=O)[O-])cc2)n1 | 18 | 0 | 13 | -3 | 6 | 29 | . | . | . | . | .
COc1cc(NC(=O)c2cc3sccc3n2C)cc(OC)c1 | 4 | 50* | -10 | 64* | 66* | -4 | 6 | 60* | 84* | 40 | 65*
CC1(C)Cc2c(sc(NC(=O)Nc3ccccc3)c2C(N)=O)CO1 | 1 | 56* | -84 | 68* | 53* | . | -3 | 52* | 80* | 52* | 33
C=C(Cl)COc1ccc2c(CC)cc(=O)oc2c1 | 21 | -20 | -129 | -18 | 57* | 10 | 6 | 6 | 6 | 3 | 0
Cc1ccc2nc(-c3ccc(SCC(=O)O)nc3)[nH]c2c1 | 48 | 2 | i | 44 | 26 | 30 | . | . | . | . | .
O=C(CNc1cccc2ccccc12)N/N=C/C(Br)=C/c1ccccc1 | -4 | 56* | -48 | 80* | 39 | 1 | 10 | 14 | 12 | 5 | 5
Nc1cccc(C(=O)Nc2ccc3nc(-c4cccnc4)[nH]c3c2)c1 | 2 | 2 | -99 | -10 | 5 | 4 | . | . | . | . | .
Cc1ccc(S(=O)(=O)N2CCN(C(=O)CN3CCc4ccccc4C3)CC2)cc1 | 5 | 11 | 17 | -13 | 3 | 36 | . | . | . | . | .
FC(F)(F)c1cccc(-c2nc3nc(Cl)c(Cl)nc3[nH]2)c1 | 53* | 93* | -264 | 95* | 92* | 29 | 97* | 98* | 102* | 92* | 87*
CCc1ccc(CNC(=O)C2CC(=O)N(C3CCCC3)C2)cc1 (stereo not drawn) | -6 | 8 | 13 | 8 | 3 | . | . | . | . | . | .
SMILES | C8 TRAIL sens | SENP8 block-1 | SENP8 block-2 | SENP6 block | SENP7 block | PPC-1+TRAIL kill | SENP8 conf | SENP6 conf | SENP7 confirm | Casp3 SENP sel | SENP luc ctr
Cc1nc2cc(NC(=O)Nc3cccc([N+](=O)[O-])c3)ccc2n1C | 59* | 32 | 16 | 73* | 66* | . | 34 | 54* | 92* | 76* | 9
O=C(CC1Nc2cccc3cccc(c23)NC1=O)Nc1ccccc1 (stereo not drawn) | -4 | 2 | -106 | 87* | 53* | 24 | 8 | 10 | -5 | -1 | -2
O=c1cc(Cl)[nH]c(=O)n1CCNc1ncc(C(F)(F)F)cc1Cl | 7 | 33 | -40 | 58* | 10 | 19 | 52* | 49 | 77* | 73* | 10
CCc1nc2ccc(C(=O)N(CC)CCN(C)C)cn2c1N(CC)CCOC | -14 | . | -12 | . | . | . | . | . | . | . | .
COc1ccc(S(=O)(=O)N2CCCC2CNC(=O)C(=O)Nc2cccc(F)c2)cc1 (stereo not drawn) | 0 | 10 | 18 | -11 | 6 | . | . | . | . | . | .
CC(=O)c1sc(NC(=O)c2cccc(C)c2)nc1C | 25 | 47 | -13 | 67* | 63* | 18 | 43 | 61* | 88* | 78* | 24
CCc1cc(C(=O)NC2CCCc3c2cnn3-c2ccc(F)cc2F)no1 (stereo not drawn) | 9 | . | -6 | . | . | . | . | . | . | . | .
CCOC(=O)CNC(=O)c1sc(NC(=O)c2cccc(F)c2)nc1C | -3 | 2 | -74 | 33 | 6 | 27 | . | . | . | . | .
O=C(Nc1ccc(OCc2ccccc2)cc1)Nc1ccccc1C(=O)NCCCN1CCOCC1 | 9 | 95* | -4 | 95* | 97* | 19 | 98* | 100* | 103* | 98* | 88*
Cc1ccc(S(=O)(=O)CCc2ccncc2)cc1 | -4 | -10 | 2 | -12 | -9 | . | . | . | . | . | .
CC(C)C(=O)N1CCC1(C)C(=O)Nc1ccc(-n2cncn2)cc1 (stereo not drawn) | -10 | . | 10 | . | . | . | . | . | . | . | .
